Bioassay records (PubChem BioAssay)
RE007 growth inh – less growth of the S. pombe RE007 Vpr strain | S. pombe RE007 Vpr strain, BacTiter-Glo ATP luminescence, 24 h | Potency, µM (highest dose often 92.2 µM), inactives show top-dose activity change, negative = less growth, usual class: inhibitors | hit rate 0.21% among 360,000 | AID 651644; active = well fitted falling curve with a large enough effect; inconclusive = small, poorly fitted or top-dose-only effect; inactive = no such curve, though single readings can be large or run the other way; also: potency is read from the fitted curve at half-maximal effect; nearly all actives have a fitted effect of over 50% in size
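Fission yeast RE007 carrying one integrated HIV-1 vpr copy, seeded at OD 0.01 in PMG+AL medium with 23 nL pinned compound. Grown 24 h at 30 degrees; viability read by BacTiter-Glo luminescence after 5 min.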
Tb PYK inh – blocks Trypanosoma brucei pyruvate kinase; Q57TT1; TbPYK enzyme, Kinase-Glo Plus ATP luminescence, 45 min; Potency, µM (series often up to 76.8 µM), for the others: at the top dose activity, negative = inhibition, usual class: inhibitors; hit rate 0.12% among 410,000; also: potency is read from the fitted curve at half-maximal effect; nearly all actives have a fitted effect of over 50% in size
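TbPYK + substrate in 50 mM TEA pH 7.2, 100 mM KCl, 10 mM MgCl2, 0.05% BSA, 0.01% Tween-20; cpd pinned; ADP 130 uM final; 45 min RT; Kinase-Glo Plus 10 min; luminescence endpoint.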
FMDV inh – foot and mouth disease virus antiviral activity. hit rate 1.2% among 410,000. Potency, µM (top dose mostly 57.9 µM), without a hit: at the top dose activity change, negative = inhibition, actives largely listed as inhibitors. FMDV antiviral cell-based qHTS; calls by dose curve; tested in HEK293T cells; also: read-out not given here; potency is read from the fitted curve at half-maximal effect; nearly all actives have a fitted effect of over 45% in size
Sm TGR inh – inhibitors of Schistosoma mansoni thioredoxin glutathione reductase; purified TGR, DTNB reduction, TNB absorbance 405 nm; Potency, µM (series often up to 114 µM), for inactives: top-dose activity change, negative = inhibition, usual class: inhibitors; hit rate 3% among 360,000; AID 485364; also: potency is read from the fitted curve at half-maximal effect; nearly all actives have a fitted effect of over 60% in size
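Kinetic colorimetric format: TGR-catalysed, NADPH-driven DTNB reduction monitored via TNB absorbance. Enzyme dispensed at 20 nM; compound exposure 15 min at room temperature before reaction start.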
Giardia FBPA inh – inhibitors of Giardia lamblia fructose-1,6-bisphosphate aldolase. A8B2U2. purified Giardia FBPA. Potency, µM (highest dose often 59.6 µM), for inactives: top-dose activity, negative = inhibition, hits mostly inhibitors. hit rate 0.71% among 290,000; also: potency is read from the fitted curve at half-maximal effect; nearly all actives have a fitted effect of over 55% in size
Target sequence (A8B2U2 whole entry, looked up): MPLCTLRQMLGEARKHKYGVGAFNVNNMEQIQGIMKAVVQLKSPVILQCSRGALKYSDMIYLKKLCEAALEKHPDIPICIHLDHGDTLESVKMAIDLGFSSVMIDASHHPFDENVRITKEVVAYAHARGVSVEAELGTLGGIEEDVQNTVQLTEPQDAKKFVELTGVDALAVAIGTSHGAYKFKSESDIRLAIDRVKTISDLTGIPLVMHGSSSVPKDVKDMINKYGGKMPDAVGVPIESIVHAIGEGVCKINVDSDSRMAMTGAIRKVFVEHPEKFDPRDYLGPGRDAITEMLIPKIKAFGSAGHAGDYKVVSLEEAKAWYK
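40 nM FBPA preincubated 10 min at RT with compound (up to 57.5 uM final), then substrate plus GAPDH/TPI/NAD/arsenate coupling and diaphorase/resazurin added. Fluorescence read after 20 min at RT, 525/598 nm.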
HCMV inh – blocks human cytomegalovirus replication. AID 1259415. activity change, negative = inhibition, % at 57.5 µM. HFF cells, HCMV-luciferase reporter, 72 h; stronger effect = lower value. hit rate 4.5% among 410,000; in the data active = activity change below about -60%; inconclusive = no clear call, values can overlap the other calls; inactive = above about -39%
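HFF cells seeded 16 h at 37C, treated with compounds, infected with luciferase-reporter HCMV at MOI 1 PFU/cell; luciferase read at 72 h post infection, normalized to buffer-only and Salinomycin controls.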
An asterisk follows results filed as active; ? = inconclusive; nt = not tested or not shown; ! = not confirmed by another sample; [ ] = dose if it differs, or a comment. Only some compounds are listed: those with a hit (about 7.7% of all), similar ones and a draw of the others. Unless noted, calls follow the shape of the dose curve; as a rule, active = well fitted curve in the direction sought with a large enough effect; inconclusive = small, poorly fitted or top-dose-only effect, or another doubt; inactive = no such curve, though single readings can be large; an effect the other way counts as inactive or inconclusive. % is scaled to controls: 0 for no effect and ±100 for the full control effect.

SMILES	RE007 growth inh	Tb PYK inh	FMDV inh	Sm TGR inh	Giardia FBPA inh	HCMV inh
COc1cc(C(=O)N(Cc2cc3ccc(C)cc3nc2N(C)C)C2CC2)cc(OC)c1OC	nt	nt	9%	nt	nt	nt
COCCC(=O)NCC1Cc2cc(Cl)cc(-c3ccc4[nH]ccc4c3)c2O1 (stereo not given)	nt	nt	1%	nt	nt	nt
COc1cccc(/C=C/c2nc(C#N)c(NCCc3ccc(OC)c(OC)c3)o2)c1	nt	-8%	?	4%	nt	-9
CC(=O)Nc1ccc(-c2csc(N/N=C(/C)c3ccccc3)n2)cc1	22%	-16%	?	-21%	-26%	-10
COc1ccc(C2=C(C)C(N3CCC(C(=O)Nc4ccccc4F)CC3)=NS2(=O)=O)cc1	nt	1%	-2%	-2%	nt	-16
CCOc1ccc(/C=C/C(=O)Nc2ccc3nc(N(CC)CC)cc(C)c3c2)cc1OC	nt	3%	-22%	8%	nt	-31
C/C=C(\C)C(=O)N1CC2(CC(c3cccc(NC(=O)CC(c4ccccc4)c4ccccc4)c3)=NO2)C[C@H]1C(N)=O (stereo not given in full)	nt	nt	nt	0%	-22%	nt
Cc1cc(C(C2C(=O)CC(C)(C)CC2=O)C2C(=O)CC(C)(C)CC2=O)cc(C)c1OC(F)F	-11%	-11%	2%	32µM*	-10%	14
Cc1ccccc1Oc1nc2c(C)cccn2c(=O)c1/C=C(\C#N)C(=O)Nc1c(C)n(C)n(-c2ccccc2)c1=O	nt	-7%	32µM*	-1%	-1%	77
Cn1nnnc1SCCCNCc1cc(Br)ccc1OCc1ccccc1	nt	3%	?	-1%	nt	-63*
OC(c1ccccc1)(c1ccccc1)C1CCN(CCCOc2ccc(C(F)(F)F)cc2)CC1	nt	nt	nt	nt	nt	-81*
CCN(CC)S(=O)(=O)c1ccc2c(c1)N(CC(=O)Nc1cccc(C#N)c1)C(=O)CO2	nt	1%	-10%	5%	nt	-11
COC(=O)c1ccccc1NC(=O)C1CCCN(c2ncnc3onc(C)c23)C1 (stereo not given)	nt	1%	?	0%	nt	-5
Cc1ccc(NC(=O)CCC(=O)OCC(=O)c2ccc(Oc3ccc([N+](=O)[O-])cc3)cc2)cc1C	1%	-19%	4%	-24%	3%	9
CC(=O)Nc1ccc2c(c1)CCCC2	-23%	2%	14%	-3%	-1%	18
COc1ccc(CCNC(=O)CCc2cn(Cc3ccc(C)cc3)c3ccccc23)c(OC)c1OC	nt	2%	-2%	0%	nt	?
NNC(=O)c1[nH]c2ccc(Br)cc2c1-c1ccccc1	9%	6%	-24%	-6%	-15%	-96*
CCOC(=O)C1CCCN(C(=S)Nc2ccc(OC)cc2)C1 (stereo not given)	16%	-5%	-1%	0%	2%	-67*
O=C1C2C3C=CC(C3=C3CCCCC3)C2C(=O)N1Cc1ccccc1 (stereo not given)	?	4%	nt	18µM*	9%	?
Cc1cccc(C(=O)Nc2cccc(C(=O)OCc3cc(=O)n4c5c(sc4n3)CCCC5)c2)c1	nt	2%	1%	10%	nt	-9
COc1ccc(-n2c(=S)[nH]c3c(oc4ccccc43)c2=O)cc1	nt	-25%	30%	-7%	8%	-21
O=C(Nc1ccc(N2CCN(Cc3ccccc3)CC2)cc1)c1ccco1	2%	-2%	6%	-6%	nt	-82*
Cc1ccc(S(=O)(=O)c2nc(S(C)(=O)=O)sc2N2CCCCCC2)cc1	7%	3%	26%	1%	nt	?
N=C1SCC(=O)N1c1ncc(Cc2ccc(F)cc2)s1	28µM*	-1%	-10%	0%[57.1 µM]	-23%	117
CCOc1ccc(S(=O)(=O)Nc2ccc(C(=O)N3CCCC3)cc2)cc1	-3%	4%	24%	16%	6%	22
SMILES	RE007 growth inh	Tb PYK inh	FMDV inh	Sm TGR inh	Giardia FBPA inh	HCMV inh
Cc1ccc2nc(CSc3nnc(-c4ccco4)n3-c3ccccc3)cc(=O)n2c1	28%	-3%	-2%	nt	nt	-105*
C=C1C[C@H]2[C@@H]3CCc4cc(OC)ccc4[C@H]3CC[C@]12C	-6%	-2%	-1%	-1%	nt	-69*
COc1ccc(C2CC(=O)N3CN(c4ccc(C)c(Cl)c4)CSC3=C2C#N)cc1 (stereo not given)	0%	3.2µM*	8%	45µM*	?	-9
CCc1ccc2oc(-c3cc(N)ccc3Cl)nc2c1	16µM*	-3%	-78%	3%	-9%	47
Cc1cccc(Cc2c(C)nc3nc(SCC(=O)NCc4ccco4)nn3c2C)c1	10%	3%	-16%	35µM*	0%	33
COc1ccc(Nc2nccc3[nH]c(-c4cccc(OC(F)(F)F)c4)nc23)cc1OC	nt	nt	nt	nt	nt	-9
Cc1ccc2cc(CN(C(=O)c3ccco3)c3ccccc3C)c(=O)[nH]c2c1	17%	-12%	-19%	-30%	10%	-2
CCOC(=O)c1nc2cc3n(c(C)c-2c1C)C(C)C(C)=C3C (stereo not given)	-7%	-3%	-13%	-1%	-18%	-6
CC(=O)[C@@]1(O)CC[C@H]2[C@@H]3C=C(Cl)C4=CC(=O)[C@@H]5C[C@@H]5[C@]4(C)[C@H]3CC[C@@]21C	nt	nt	-10%	nt	nt	nt
CCCCN(C)C(=O)c1ccc(Nc2nc(C(N)Cc3ccc(C(F)(F)F)cc3)cs2)nc1 (stereo not given)	12%	1%	-23%	nt	nt	-76*
CCOC(=O)c1sc(NC(=O)CN(CC(C)C)CC(C)C)c(C(=O)OCC)c1C	-3%	-7%	6%	-1%	-5%	-95*
c1csc(CNc2ncnc3sccc23)c1	-11%	-2%	?	nt	nt	-79*
